Laboratory results reported in PubChem BioAssay (Tox21).
Results filed as inconclusive are left out. Activity calls are given as the source filed them. Unless noted, calls follow the shape of the full dose curve.

Columns and labels:
[1] = Nuclear factor erythroid 2-related factor 2/antioxidant responsive element (Nrf2/ARE) small molecule agonists: qHTS cell viability counter screen in human keratinocytes (AID 1919968; active = well fitted curve in the direction sought with a large enough effect in the repeat runs; an effect the other way counts as inactive or inconclusive; also: nearly all actives have a fitted effect of over 55% in size)
Procedure, shortened: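 Measured as CellTiter-Fluor fluorescence, this readout tracks cytotoxicity in the same wells as the ARE-luciferase screen. HaCaT reporter cells (1,500/well) received compounds after a 5 h pre-incubation and were exposed for 23 h.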

[2] = Nuclear factor erythroid 2-related factor 2/antioxidant responsive element (Nrf2/ARE) small molecule agonists: luciferase reporter gene qHTS assay in human keratinocytes (AID 1919969); also: nearly all actives have a fitted effect of over 35% in size
[3] = target: Gonadotropin-releasing hormone receptor (Homo sapiens) (UniProt P30968); test: Human gonadotropin-releasing hormone receptor (GnRHR) small molecule agonists, calcium flux assay in GnRHR-HEK293 cells (AID 1920063); also: nearly all actives have a fitted effect of over 35% in size
Procedure, shortened: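 Fluorescence kinetics (480 nm excitation, 540 nm emission; 3 min, 1 s steps) report calcium mobilisation in human GnRHR-HEK293 cells in agonist mode. Dye incubation: 1 h, 37 C.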

[4] = target: KiSS-1 receptor (Homo sapiens) (UniProt Q969F8); test: Human kisspeptin (KISS1R) small molecule agonists, calcium flux assay in KISS1R-HEK293 cells (AID 1920064; active = well fitted curve in the direction sought with a large enough effect in the repeat runs; an effect the other way counts as inactive or inconclusive)
Procedure, shortened: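 Measures KISS1R agonism through calcium-sensitive dye fluorescence in stably transfected HEK293 cells, read for 3 min after pin-tool compound delivery; 15-point titrations in triplicate.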

[5] = G protein-coupled receptor (GPCR) small molecule agonists, calcium flux assay: HEK293 wild type cell line counter screen (AID 1920065)
Procedure, shortened: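 Readout: fluorescence at 480 nm excitation/540 nm emission, sampled at 1 s intervals for 3 min. Cells had been cultured 18 h, then dye-loaded 1 h at 37 C before compound or ATP addition.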

[6] = p53 small molecule agonists, cell-based qHTS assay with human liver microsomes: qHTS cell viability counter screen (AID 1963579); also: nearly all actives have a fitted effect of over 45% in size
Procedure, shortened: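 p53RE-bla cells (4,000/well) were pre-incubated 5 h at 37 C, then given compounds in DMSO plus human liver microsomes (0.5 mg/mL final) and NADPH (0.5 mg/mL final) for 16 h at 37 C. Viability was read by CellTiter-Glo luminescence.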

[7] = p53 small molecule agonists, cell-based qHTS assay with rat liver microsomes: qHTS cell viability counter screen (AID 1963580); also: nearly all actives have a fitted effect of over 45% in size
Procedure, shortened: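 HCT-116 p53RE-bla, 4,000 cells/well, 5 h pre-incubation; cpd + rat liver microsomes 0.5 mg/mL + NADPH 0.5 mg/mL (final); 16 h, 37 C; CellTiter-Glo, 30 min RT; luminescence.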

[8] = p53 small molecule agonists, cell-based qHTS assay: qHTS cell viability counter screen (AID 1963581); also: nearly all actives have a fitted effect of over 45% in size
Procedure, shortened: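 In the same plates used for the p53 bla reporter, HCT-116 cells given compounds for 16 h at 37 C received CellTiter-Glo; luminescence was recorded 30 min later at room temperature.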

[9] = target: 5-hydroxytryptamine receptor 2A (Homo sapiens) (UniProt P28223); test: 5-hydroxytryptamine receptor 2A (HTR2A) small molecule antagonists, cell-based qHTS assay (AID 1963586); also: nearly all actives have a fitted effect of over 45% in size; also: potency is read from the fitted curve at half-maximal effect
Procedure, shortened: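 Antagonist-mode intracellular calcium assay: DOI (4 nM) added after 5 min compound pre-incubation at room temperature to dye-loaded HTR2A-CHO cells. Fluorescence followed for 3 min, sampled every second.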

[10] = target: 5-hydroxytryptamine receptor 2A (Homo sapiens) (UniProt P28223); test: 5-hydroxytryptamine receptor 2A (HTR2A) small molecule agonists, cell-based qHTS assay (AID 1963587); also: nearly all actives have a fitted effect of over 30% in size
Procedure, shortened: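 Kinetic calcium-flux fluorescence (2 min, 1 sec intervals) after compound addition in agonist mode. HTR2A-CHO cells were cultured 18 h, then dye-loaded 1 h at 37 C.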

[11] = target: Muscarinic acetylcholine receptor M1 (Homo sapiens) (UniProt P11229); test: Cholinergic receptor muscarinic 1 (CHRM1) small molecule antagonists, cell-based qHTS assay (AID 1963588); also: nearly all actives have a fitted effect of over 40% in size; also: potency is read from the fitted curve at half-maximal effect
Procedure, shortened: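 CHRM1-CHO calcium-flux assay, antagonist mode. Cells were seeded 18 h, dye-loaded 1 h at 37 C and given compound for 5 min at RT, then acetylcholine was added at 50nM. FDSS fluorescence was read 3 min; 15 concentrations, three runs.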

[12] = target: Muscarinic acetylcholine receptor M1 (Homo sapiens) (UniProt P11229); test: Cholinergic receptor muscarinic 1 (CHRM1) small molecule agonists, cell-based qHTS assay (AID 1963589); also: nearly all actives have a fitted effect of over 35% in size
Procedure, shortened: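 Each compound was tested at 15 concentrations across three independent runs on dye-loaded CHO cells stably expressing human CHRM1, reading intracellular calcium fluorescence kinetically at 1 sec intervals.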

[13] = cAMP Responsive Elements (CRE) small molecule agonists, cell-based qHTS assay (AID 1963590)
Procedure, shortened: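 Cell line: CRE-bla HEK 293T; medium DMEM/10% dialyzed FBS/0.1 mM NEAA/1 mM pyruvate/25 mM HEPES; 3 h compound exposure; beta-lactamase FRET readout after 2 h substrate loading at RT.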

[14] = cAMP Responsive Elements (CRE) small molecule antagonists, cell-based qHTS assay (AID 1963591; active = well fitted inhibition curve with a large enough effect in the signal ratio in the repeat runs, not every such curve was filed as active; the % refers to the signal ratio)
Procedure, shortened: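 Inhibition of NKH477-driven (0.25 uM final) CRE-beta-lactamase signal in HEK293T cells, 3 h compound exposure at 37 °C, detected by FRET substrate fluorescence.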

[15] = target: Beta-2 adrenergic receptor (Homo sapiens) (UniProt P07550); test: Adrenergic beta2 receptor (ADRB2) small molecule agonists, cell-based qHTS assay (AID 1963593);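 also: CHO cells stably overexpressing human ADRB2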
Procedure, shortened: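 CHO cells stably over-expressing ADRB2 were plated overnight at 37C, then dosed with compounds plus a stimulation mix containing 100uM IBMX and 25uM Ro-20-1724 for 0.5hr at room temperature. cAMP was measured by HTRF competition, 1hr.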

[16] = target: D(2) dopamine receptor (Homo sapiens) (UniProt P14416); test: Dopamine D2 receptor (DRD2) small molecule antagonists, cell-based qHTS assay (AID 1963595; active = well fitted inhibition curve with a large enough effect in the signal ratio in the repeat runs, with a control signal flat; the % refers to the signal ratio)
Procedure, shortened: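 Human DRD2 antagonist qHTS measuring cAMP by HTRF. The cells are exposed to compound for 10 min, then to NKH477 (200 nM) and quinpirole (12 nM) for 30 min at RT, with Ro20-1724 (0.1 mM) present throughout.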

[17] = target: Beta-2 adrenergic receptor (Homo sapiens) (UniProt P07550); test: Adrenergic beta2 receptor (ADRB2) small molecule antagonists, cell-based qHTS assay (AID 1963592); also: nearly all actives have a fitted effect of over 50% in size; also: potency is read from the fitted curve at half-maximal effect; as to activity change, negative = inhibition: series mostly up to about 92 µM
Procedure, shortened: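 Cells (CHO, stable ADRB2 overexpression) incubated 18-20hr at 37C; compounds added from DMSO; agonist mix (1nM isoproterenol, 100uM IBMX, 25uM Ro-20-1724) added; 0.5hr RT; d2-cAMP and anti-cAMP-cryptate added; 1hr RT; 665/615 nm read.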

[18] = target: D(2) dopamine receptor (Homo sapiens) (UniProt P14416); test: Dopamine D2 receptor (DRD2) small molecule agonists, cell-based qHTS assay (AID 1963594); also: nearly all actives have a fitted effect of over 35% in size
Procedure, shortened: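 cAMP accumulation in DRD2-HEK293 cells measured by HTRF after 1 h detection; compounds added 10 min before NKH477 (200nM […]) forskolin-analogue stimulation, 30 min at room temperature, with Ro20-1724 present at 0.1 mM final.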
% is scaled to controls: 0 for no effect and ±100 for the full control effect.

Beta-2 adrenergic receptor (Homo sapiens), sequence (P07550 whole entry, looked up): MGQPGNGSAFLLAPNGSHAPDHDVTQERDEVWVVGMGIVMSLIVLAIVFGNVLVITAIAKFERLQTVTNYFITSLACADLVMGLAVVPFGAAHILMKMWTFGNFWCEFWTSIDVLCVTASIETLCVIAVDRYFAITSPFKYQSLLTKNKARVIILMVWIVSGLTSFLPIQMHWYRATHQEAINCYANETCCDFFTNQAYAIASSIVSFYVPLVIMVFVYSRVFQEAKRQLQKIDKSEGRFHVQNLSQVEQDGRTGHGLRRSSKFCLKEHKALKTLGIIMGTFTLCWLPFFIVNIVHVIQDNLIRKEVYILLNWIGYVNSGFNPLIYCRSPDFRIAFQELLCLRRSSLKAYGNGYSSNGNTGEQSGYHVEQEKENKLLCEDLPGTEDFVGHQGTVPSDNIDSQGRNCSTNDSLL
Gonadotropin-releasing hormone receptor (Homo sapiens), sequence (P30968 whole entry, looked up): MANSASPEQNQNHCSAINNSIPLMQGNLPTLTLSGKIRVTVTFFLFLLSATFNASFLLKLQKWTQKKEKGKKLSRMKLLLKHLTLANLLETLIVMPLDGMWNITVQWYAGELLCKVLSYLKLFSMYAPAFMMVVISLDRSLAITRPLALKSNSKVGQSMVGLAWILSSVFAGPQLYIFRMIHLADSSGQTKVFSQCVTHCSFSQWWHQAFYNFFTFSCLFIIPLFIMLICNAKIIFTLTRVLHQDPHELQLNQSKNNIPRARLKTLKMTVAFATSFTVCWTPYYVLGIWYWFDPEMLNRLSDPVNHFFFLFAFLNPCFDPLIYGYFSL
5-hydroxytryptamine receptor 2A (Homo sapiens), sequence (P28223 whole entry, looked up): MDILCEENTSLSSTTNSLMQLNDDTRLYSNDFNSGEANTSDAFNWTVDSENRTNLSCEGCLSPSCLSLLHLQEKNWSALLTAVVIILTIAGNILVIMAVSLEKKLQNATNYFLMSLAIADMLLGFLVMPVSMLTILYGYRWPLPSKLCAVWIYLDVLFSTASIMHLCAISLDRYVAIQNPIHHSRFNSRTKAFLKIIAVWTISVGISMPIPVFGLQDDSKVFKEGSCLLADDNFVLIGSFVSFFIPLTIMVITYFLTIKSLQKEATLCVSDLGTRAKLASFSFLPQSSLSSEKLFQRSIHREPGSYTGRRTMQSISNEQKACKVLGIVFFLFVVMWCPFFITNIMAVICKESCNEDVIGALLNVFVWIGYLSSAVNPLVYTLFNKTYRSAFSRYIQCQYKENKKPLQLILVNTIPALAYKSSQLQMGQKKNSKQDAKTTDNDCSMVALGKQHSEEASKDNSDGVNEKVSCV
Muscarinic acetylcholine receptor M1 (Homo sapiens), sequence (P11229 whole entry, looked up): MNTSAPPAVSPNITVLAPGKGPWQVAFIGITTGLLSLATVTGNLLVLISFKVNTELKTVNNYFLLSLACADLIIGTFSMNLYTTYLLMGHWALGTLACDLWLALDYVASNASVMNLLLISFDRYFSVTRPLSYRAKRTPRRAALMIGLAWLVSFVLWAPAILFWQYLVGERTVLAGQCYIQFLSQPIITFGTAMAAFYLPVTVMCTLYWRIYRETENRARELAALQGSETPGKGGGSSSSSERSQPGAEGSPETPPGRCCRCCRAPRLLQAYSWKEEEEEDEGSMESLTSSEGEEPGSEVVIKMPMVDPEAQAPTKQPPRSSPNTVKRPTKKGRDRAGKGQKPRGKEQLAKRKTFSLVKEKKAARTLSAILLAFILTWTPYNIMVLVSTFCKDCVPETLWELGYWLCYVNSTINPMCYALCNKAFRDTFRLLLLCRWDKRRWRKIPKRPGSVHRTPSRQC
KiSS-1 receptor (Homo sapiens), sequence (Q969F8 whole entry, looked up): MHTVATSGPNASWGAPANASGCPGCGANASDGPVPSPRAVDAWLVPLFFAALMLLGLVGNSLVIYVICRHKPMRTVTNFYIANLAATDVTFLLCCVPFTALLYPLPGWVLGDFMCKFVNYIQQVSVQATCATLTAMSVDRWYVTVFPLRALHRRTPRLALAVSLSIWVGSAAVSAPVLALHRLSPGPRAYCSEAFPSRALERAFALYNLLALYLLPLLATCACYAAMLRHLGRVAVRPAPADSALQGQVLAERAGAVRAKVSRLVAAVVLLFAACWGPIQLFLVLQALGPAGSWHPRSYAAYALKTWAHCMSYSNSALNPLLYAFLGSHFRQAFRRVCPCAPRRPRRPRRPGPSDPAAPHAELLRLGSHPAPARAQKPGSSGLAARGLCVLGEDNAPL
D(2) dopamine receptor (Homo sapiens), sequence (P14416 whole entry, looked up): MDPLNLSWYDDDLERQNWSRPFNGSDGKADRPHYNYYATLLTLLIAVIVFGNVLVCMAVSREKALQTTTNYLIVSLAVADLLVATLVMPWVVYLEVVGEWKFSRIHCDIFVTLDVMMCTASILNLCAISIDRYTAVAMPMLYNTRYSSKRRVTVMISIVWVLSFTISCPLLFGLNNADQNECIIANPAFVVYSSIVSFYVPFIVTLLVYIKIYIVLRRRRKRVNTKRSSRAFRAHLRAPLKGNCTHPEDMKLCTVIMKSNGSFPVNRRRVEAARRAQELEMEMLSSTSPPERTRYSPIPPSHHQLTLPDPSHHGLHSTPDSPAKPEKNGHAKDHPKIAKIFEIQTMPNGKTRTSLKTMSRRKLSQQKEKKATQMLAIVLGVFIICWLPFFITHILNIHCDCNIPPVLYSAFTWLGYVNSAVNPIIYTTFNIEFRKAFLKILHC

CC/C=C/CCCCCCCCCCOC(C)=O
inactive: Potency [1] | Potency [2] | Potency [3] | Potency [4] | Potency [5] | Potency [6] | Potency [7] | Potency [8] | Potency [9] | Potency [10] | Potency [11] | Potency [12] | Potency [13] | Potency [14] | Potency [15] | Potency [16]

O=C(O)C(c1ccc(Cl)cc1)c1ccc(Cl)cc1
inactive: Potency [1] | Potency [2] | Potency [3] | Potency [4] | Potency [5] | Potency [6] | Potency [7] | Potency [8] | Potency [9] | Potency [10] | Potency [11] | Potency [12] | Potency [14] | Potency [17] | Potency [18] | Potency [16]

CCOC(=O)OCC
inactive: Potency [1] | Potency [2] | Potency [3] | Potency [4] | Potency [5] | Potency [6] | Potency [7] | Potency [8] | Potency [9] | Potency [10] | Potency [11] | Potency [12] | Potency [13] | Potency [14] | Potency [18] | Potency [16]

SCCOCCOCCS
inactive: Potency [1] | Potency [2] | Potency [3] | Potency [4] | Potency [5] | Potency [6] | Potency [7] | Potency [8] | Potency [9] | Potency [10] | Potency [11] | Potency [12] | Potency [14] | Potency [18] | Potency [16]

COC1CCC=CO1 (stereo not given)
inactive: Potency [1] | Potency [2] | Potency [3] | Potency [4] | Potency [5] | Potency [6] | Potency [7] | Potency [8] | Potency [9] | Potency [10] | Potency [11] | Potency [12] | Potency [13] | Potency [17]

C=CCCCCCCCCCCCCCC
inactive: activity change, negative = cytotoxicity [1] 5.7% [at 19 µM] | activity, positive = activation [2] -0.484% [at 19 µM] | activity change [3] 0.565% [at 11.8 µM, active compounds read high] | activation [4] -0.0025% [at 15.8 µM] | activation [5] 0.0173% [at 11.8 µM] | activity change, negative = cytotoxicity [6] 3.4% [at 13.5 µM] | activity change, negative = cytotoxicity [7] -3.36% [at 13.5 µM] | activity change, negative = cytotoxicity [8] -15.7% [at 13.5 µM] | activity, negative = inhibition [9] 4.99% [at 12.7 µM] | activation [10] 4.53% [at 15.9 µM] | activity, negative = inhibition [11] -25.1% [at 12.6 µM] | activation [12] -0.058% [at 15.8 µM] | activation [13] -0.128% [at 19 µM] | activity change, negative = inhibition [17] 8.54% [at 19 µM] | activation [18] -4.33% [at 19 µM] | activity change, negative = inhibition [16] -4.22% [at 18.9 µM]

CN(C)CCOc1ccccc1Cc1ccccc1
active: Potency [9] 0.326 µM | Potency [11] 1.45 µM | Potency [17] 33.5 µM
inactive: Potency [1] | Potency [2] | Potency [3] | Potency [4] | Potency [5] | Potency [6] | Potency [7] | Potency [8] | Potency [10] | Potency [12] | Potency [14] | Potency [18] | Potency [16]

COc1ccc(Cc2cnc(N)nc2N)cc1OC
inactive: Potency [1] | Potency [2] | Potency [3] | Potency [4] | Potency [5] | Potency [6] | Potency [7] | Potency [8] | Potency [9] | Potency [10] | Potency [11] | Potency [12] | Potency [13] | Potency [17] | Potency [15] | Potency [18] | Potency [16]

CN(C)[C@@H]1C(=O)C(C(N)=O)=C(O)[C@@]2(O)C(=O)C3=C(O)c4c(O)ccc(Cl)c4[C@@H](O)[C@H]3C[C@@H]12
inactive: Potency [1] | Potency [2] | Potency [3] | Potency [4] | Potency [5] | Potency [6] | Potency [7] | Potency [8] | Potency [9] | Potency [10] | Potency [11] | Potency [12] | Potency [17] | Potency [15] | Potency [18] | Potency [16]

CN(C)c1ccncc1
inactive: Potency [1] | Potency [2] | Potency [3] | Potency [4] | Potency [5] | Potency [6] | Potency [7] | Potency [8] | Potency [9] | Potency [10] | Potency [11] | Potency [12] | Potency [14] | Potency [17] | Potency [16]

COC(=O)c1ccc(C(=O)OC)c(C(=O)OC)c1
inactive: Potency [1] | Potency [2] | Potency [3] | Potency [4] | Potency [5] | Potency [6] | Potency [7] | Potency [8] | Potency [9] | Potency [10] | Potency [11] | Potency [12] | Potency [13] | Potency [17] | Potency [15] | Potency [18] | Potency [16]

Cc1ccc(C(N)=O)cc1N
inactive: Potency [1] | Potency [2] | Potency [3] | Potency [4] | Potency [5] | Potency [6] | Potency [7] | Potency [8] | Potency [9] | Potency [10] | Potency [11] | Potency [12] | Potency [14] | Potency [17] | Potency [15] | Potency [18] | Potency [16]

Cc1ccc(C(=O)O)cc1[N+](=O)[O-]
inactive: Potency [1] | Potency [2] | Potency [3] | Potency [4] | Potency [5] | Potency [6] | Potency [7] | Potency [8] | Potency [9] | Potency [10] | Potency [11] | Potency [12] | Potency [13] | Potency [14] | Potency [18] | Potency [16]

CC(CSC(=O)c1ccccc1)C(=O)N1C[C@@H](Sc2ccccc2)C[C@H]1C(=O)O (stereo not given in full)
inactive: activity change, negative = cytotoxicity [1] -6.69% [at 19 µM] | activity, positive = activation [2] -3.94% [at 19 µM] | activity change [3] -1.85% [at 11.8 µM, active compounds read high] | activation [4] -0.676% [at 15.8 µM] | activation [5] 0.566% [at 11.8 µM] | activity change, negative = cytotoxicity [6] -12.9% [at 13.5 µM] | activity change, negative = cytotoxicity [7] -5.44% [at 13.5 µM] | activity change, negative = cytotoxicity [8] 14.1% [at 13.5 µM] | activity, negative = inhibition [9] 20.9% [at 12.7 µM] | activation [10] -7.52% [at 15.9 µM] | activity, negative = inhibition [11] 17.6% [at 12.6 µM] | activation [12] -0.159% [at 15.8 µM] | activation [13] -1.82% [at 19 µM] | activity change, negative = inhibition [17] 10.2% [at 19 µM]

O/N=C/C=N/O
inactive: Potency [1] | Potency [2] | Potency [3] | Potency [4] | Potency [5] | Potency [6] | Potency [7] | Potency [8] | Potency [9] | Potency [10] | Potency [11] | Potency [12] | Potency [14] | Potency [17] | Potency [15] | Potency [18] | Potency [16]

O=C(OCC(COC(=O)c1cccnc1)(COC(=O)c1cccnc1)COC(=O)c1cccnc1)c1cccnc1
inactive: Potency [1] | Potency [2] | Potency [3] | Potency [4] | Potency [5] | Potency [6] | Potency [7] | Potency [8] | Potency [9] | Potency [10] | Potency [11] | Potency [12] | Potency [13] | Potency [17] | Potency [15] | Potency [18] | Potency [16]
